Screens as filed in PubChem.
Only some compounds are listed: those with a hit (about 2.9% of all), similar ones and a draw of the others.
EP2 mod – EP2 receptor modulators, cAMP readout, primary screen, cell-based, HTRF cAMP, PGE2 stimulation. EP2-expressing cells, cAMP HTRF FRET, PGE2 co-stimulation. induction, % at 25 µM. 260,000 tested, 0.83% active. AID 940, 2007;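 active = compounds whose cAMP rise, as percent of the full-agonist control response, exceeds 60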;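 note: rat C6 glioma line stably carrying human EP2 under a CMV promoter; the protocol text gives 20 µM as final concentration; 100% = response of wells given 1 µM PGE2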
Target sequence (P43116 whole entry, looked up): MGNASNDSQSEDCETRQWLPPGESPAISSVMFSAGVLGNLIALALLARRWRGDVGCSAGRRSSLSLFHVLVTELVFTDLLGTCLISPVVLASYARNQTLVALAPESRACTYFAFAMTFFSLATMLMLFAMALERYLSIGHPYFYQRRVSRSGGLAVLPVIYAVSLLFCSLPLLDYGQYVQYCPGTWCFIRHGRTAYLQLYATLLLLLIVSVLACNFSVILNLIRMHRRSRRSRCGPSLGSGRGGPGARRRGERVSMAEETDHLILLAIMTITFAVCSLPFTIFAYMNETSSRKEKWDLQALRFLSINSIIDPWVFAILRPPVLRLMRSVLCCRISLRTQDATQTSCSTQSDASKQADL
RAM inhibit – inhibitors of the yeast RAM network, primary screen, dse1pr::URA3 reporter, 5-FOA selection | S. cerevisiae dse1pr::URA3 reporter, 5-FOA growth OD615, 2 d; analog-sensitive cbk1-as2 kinase mutant strain | inhibition, % at 50 µM | 190,000 tested, 1.8% active | AID 868, 2007;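 active = inhibition above a set limit, 3 SD over mean compound inhibition, cut at about 8.4% in these data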;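 note: 0% = DMSO-only wells with no growth and 100% = 10 µM 1-NA-PP1 full growth; inhibition rescues growth on 5-FOA so higher OD means more RAM inhibition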
PG9 Ab binder – binders of HIV-1 gp120 antibody PG9, primary screen, biochemical, TR-FRET; HIV-1 gp120 / PG9 antibody interaction; 360,000 tested, 0.43% active; inhibition, % at 6.7 µM; TR-FRET gp120-PG9 antibody binding; AID 624416, 2012; in the data active = inhibition above about 8.5%
EP2 antag – human EP2 receptor antagonists, primary screen, TR-FRET cAMP, C6 glioma cells; C6 glioma cells expressing human EP2; cells stimulated with saturating PGE2; inhibition, % at 25 µM; 260,000 tested, 0.52% active; AID 1422, 2008;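 active = percent inhibition above 40 after rounding to a whole number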;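 note: rat C6 glioma host cells with rolipram phosphodiesterase inhibitor present; the protocol text gives 20 µM as final concentration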
Rev-erbA mod – modulators of Rev-erb alpha DNA binding, primary screen, biochemical, FITC-DNA, fluorescence polarization, uHTS. 370,000 tested, 0.79% active. Rev-erbα–FITC-DNA binding, 90 min. activity, % at 10 µM. Nuclear receptor subfamily 1 group D member 1 (Homo sapiens), P20393;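 active = activity above about 14%, limit read from the data; passing the limit was not always enough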;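 note: 0% = DMSO wells with 35 nM protein and 100% = DMSO wells with 750 nM protein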
SKN-1 block – suppressors of acrylamide-induced Pgst-4::GFP reporter in worms, primary screen, SKN-1 inhibitor project, whole organism, uHTS, GFP/RFP fluorescence ratio, strain VP596. inhibition, % at 21.8 µM. 360,000 tested, 0.49% active. C. elegans VP596 Pgst-4::GFP/RFP ratio, 24 h;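 active = interference check ratio from 0.5 to 1.5 plus GFP to RFP signal ratio inhibition reaching or exceeding a fixed threshold, cut at about 30% in these data, passing the limit was not always enough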
NR1D1 mod conf – modulators of Rev-erb alpha DNA binding, confirmation, biochemical, FITC-DNA, fluorescence polarization, single point; shares compounds with Rev-erbA mod; 90 min; activation, % at 25 µM; 3,000 tested, 61% active; AID 1259319, 2017;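 active = activation at or above a set limit, or at least 3 SD above the negative control mean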;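 note: 0% = 35 nM protein with DMSO and 100% = 750 nM protein high control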
RORg counter – modulation of RORgamma DNA binding, dose response, counter-screen for Rev-erb alpha modulator project, biochemical, fluorescence polarization, FITC-DNA. shares compounds with Rev-erbA mod. purified RORgamma protein-FITC-DNA binding. IC50, µM. 910 tested, 8% active. AID 1259320, 2017;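 active = Compounds whose fitted half-maximal concentration for disrupting protein-DNA binding is below 10 micromolar; the record names Rev-erb in its text, so the target is in doubt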
An asterisk follows results filed as active.

For O=[N+]([O-])c1ccccc1N=Nc1ccc(O)cc1O the results were PG9 Ab binder -4, Rev-erbA mod 32*, SKN-1 block 30 and NR1D1 mod conf 17*.
For CC(=O)CSc1nc(N)c(C#N)c(-c2cccs2)c1C#N the results were EP2 mod -3, RAM inhibit 2, PG9 Ab binder 0, EP2 antag 16, Rev-erbA mod 5 and SKN-1 block 2.
`Cc1ccc(S(=O)(=O)N2CCCC(C(=O)NCc3cccs3)C2)cc1` (stereo not drawn) gave EP2 mod -29 and EP2 antag 13.
`CCc1nnc(SCC(=O)Nc2ccc3c(c2)OCO3)n1CC` gave PG9 Ab binder 1, Rev-erbA mod -1 and SKN-1 block -13.
Screening O=C(Nc1ccc(O)c2ncccc12)C12CC3CC(CC(C3)C1)C2 returned EP2 mod -30 and EP2 antag 12.
CN1C(=O)c2cc(NS(C)(=O)=O)ccc2OC[C@H]2O[C@@H](CC(=O)NCc3ccc(-c4ccccc4)cc3)CC[C@@H]21 was read as Rev-erbA mod 83* and NR1D1 mod conf 20*.
Screening CC(C)C(=O)c1cn(CC(=O)Nc2ccccc2F)c2ccccc12 returned EP2 mod -41 and EP2 antag 14.
O=C(NCc1cc(C(F)(F)F)ccc1Cl)c1cccc2c1C(=O)c1ccc(Cl)cc1S2(=O)=O was read as PG9 Ab binder -1, Rev-erbA mod 32*, NR1D1 mod conf 50* and RORg counter >40.
Cc1ncc2c(n1)-c1cc(F)ccc1SC2 was read as PG9 Ab binder 1, Rev-erbA mod 0 and SKN-1 block 2.
For O=C(CCc1c[nH]c2ccccc12)NCCc1ccc2c(c1)OCCO2 the results were PG9 Ab binder 0, Rev-erbA mod 28*, SKN-1 block 10, NR1D1 mod conf 32* and RORg counter inactive.
For O=S(=O)(/C=C/c1ccccc1)c1ccccc1 the results were EP2 mod 9, RAM inhibit 4, PG9 Ab binder 2, EP2 antag 12, Rev-erbA mod -4 and SKN-1 block 14.
`O=C(COc1ccc2ccccc2c1Br)NC(=S)Nc1cccc(CO)c1` gave EP2 mod 7, RAM inhibit 4, PG9 Ab binder -2, EP2 antag 19, Rev-erbA mod 24*, SKN-1 block -4 and NR1D1 mod conf 21*.
For COc1cc(OC)cc(-n2nnnc2SCC(=O)Nc2cc(OC)ccc2OC)c1 the results were EP2 mod -39 and EP2 antag 8.
Screening CC(=NO)c1ccc2c(c1)Cc1cc([N+](=O)[O-])ccc1-2 returned PG9 Ab binder 1, Rev-erbA mod 5 and SKN-1 block -1.
For C=CCOc1ccc(C2C(C(=O)c3cccs3)=C(O)C(=O)N2c2nnc(C)s2)cc1 (stereo not drawn) the results were PG9 Ab binder 2, EP2 antag 19, Rev-erbA mod 34*, SKN-1 block -49, NR1D1 mod conf 54* and RORg counter >40.
Screening COc1cc(C=O)c(Br)cc1OCc1ccc(C)cc1 returned EP2 mod 2, RAM inhibit 1, PG9 Ab binder 1, EP2 antag 14, Rev-erbA mod 18*, SKN-1 block 9 and NR1D1 mod conf 7.
O=C(CNC(=O)Cc1ccccc1)NCC(=O)OCc1ccc(C(=O)c2ccccc2)cc1 was read as EP2 mod -16, RAM inhibit 3, EP2 antag 8, Rev-erbA mod 22*, SKN-1 block 4 and NR1D1 mod conf 20*.
For CCOC(=O)c1sc(NC(=S)NC(=O)c2cccc(OC)c2)nc1C the results were PG9 Ab binder -2, Rev-erbA mod 94*, SKN-1 block -2, NR1D1 mod conf 38* and RORg counter >40.
CCc1ccc2[nH]c(=O)c(C(c3nnnn3CCc3ccccc3)N3CCCCC3)cc2c1 (stereo not drawn) was read as EP2 mod 12 and EP2 antag 15.
`COC(=O)c1ccc(-n2nnnc2SCC(=O)NCc2ccc3c(c2)OCO3)cc1` gave EP2 mod -59 and EP2 antag 5.
Screening CC(Sc1nc(-c2ccccc2)cc(C(F)(F)F)n1)C(=O)N1CCCC1 (stereo not drawn) returned EP2 mod 6, RAM inhibit 8, PG9 Ab binder 1, EP2 antag 8, Rev-erbA mod 3 and SKN-1 block -22.
Screening COc1ccc(CCn2c(-c3ccc(F)cc3)nc3c(c(=O)c4ccccc4n3C)c2=O)cc1OC returned EP2 mod -3, PG9 Ab binder 1, EP2 antag 6, Rev-erbA mod 41*, SKN-1 block 18 and NR1D1 mod conf 16.
Screening COc1cc(NC(=O)CCc2nnc3ccc(N4CCN(c5cccc(OC)c5)CC4)nn23)cc(OC)c1 returned PG9 Ab binder 0, Rev-erbA mod 29*, SKN-1 block -3 and NR1D1 mod conf 12.
`COc1ccc(-c2cc(C(=O)OCC(=O)Nc3cc(C)on3)c3ccccc3n2)cc1OC` gave EP2 mod 1, RAM inhibit 4, PG9 Ab binder -1, EP2 antag 15, Rev-erbA mod 21*, SKN-1 block 11 and NR1D1 mod conf -4.
Screening Cc1[nH]nc2c1C(c1ccc(-c3cccc(Cl)c3Cl)o1)C(C#N)=C(N)O2 (stereo not drawn) returned EP2 mod -80 and EP2 antag 22.
Cc1ccc(C(=O)CSc2cnc3ccccc3n2)cc1C was read as EP2 mod -45, RAM inhibit 4, PG9 Ab binder 2, EP2 antag 8, Rev-erbA mod 30*, SKN-1 block 11 and NR1D1 mod conf 14.
`CCc1ccccc1N(C)C(=O)c1cc2cc(OC)ccc2oc1=O` gave EP2 mod 12 and EP2 antag 7.
